Test results reported in PMC7819943, “Rice protein-binding microarrays: a tool to detect cis-acting elements near promoter regions in rice”.
Over roughly 68,000 sequences, “fluorescence intensity (a.u.)” has its median near 9,100; the highest 2% begin near 16,000. The list comes from a sample in which the highest values are over-represented; it also holds similar and randomly drawn sequences.

Each sequence was assayed against OsWRKY34 (Oryza sativa, UniProt Q0JBA9 1-250) (assay: protein-binding microarray (RPBM); PBS, 2% BSA, 51.3 ng/ul salmon testes DNA, 50 uM zinc acetate, 200 nM TF, 25 C, 1 h; high values mean tight binding). Conditions: protein: recombinant; tags: N-terminal polyhistidine and DsRed monomer fusion (pET32a); label: CyDye5-dUTP incorporated in the synthesized complementary strand; 3' TTTTT single-stranded linker to array surface; dsDNA, one strand shown.
Summary of the method: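 In PBS with 2% BSA, salmon testes DNA and 50 µM zinc acetate, 200 nM protein was incubated on a custom Agilent array at 25 °C for 1 h and then washed off. The array had been made double-stranded by primer extension with Cy5-dUTP and blocked with 2% BSA. The proteins were transcription factors fused N-terminally to polyhistidine and DsRed, expressed in E. coli BL21-CodonPlus and purified on Ni–NTA. The binding signal is per-feature fluorescence intensity (arbitrary units) from an Axon 4000B scanner.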

OsWRKY34, sequence (Q0JBA9 entry or part of it): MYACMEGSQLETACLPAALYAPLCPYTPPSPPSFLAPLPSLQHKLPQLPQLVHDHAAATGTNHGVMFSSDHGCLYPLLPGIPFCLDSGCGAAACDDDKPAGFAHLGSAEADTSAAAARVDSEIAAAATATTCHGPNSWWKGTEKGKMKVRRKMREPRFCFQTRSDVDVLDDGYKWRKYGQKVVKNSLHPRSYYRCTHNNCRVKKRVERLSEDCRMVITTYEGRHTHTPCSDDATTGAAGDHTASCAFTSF

| Sequence | binding signal |
| --- | --- |
| GAGGAGGAGGTGGAGCTACTGGTGGTGGTGGTGGTGGTGGCGGAGTCACCTAGTGCAG | 16200 fluorescence intensity (a.u.) |
| CTATTTTATAAAATCTTTGTTTATGCATACCAGCTAAATTCGGAGTCACCTAGTGCAG | 8800 fluorescence intensity (a.u.) |
| TTTAATGTATGACACCGTTGACTTTTTAACCAACGTTTGACGGAGTCACCTAGTGCAG | 36300 fluorescence intensity (a.u.) |
| TGGGGATGTGTTGTGGTGAGCTGGAAAGTGCAAACTGGTTCGGAGTCACCTAGTGCAG | 9630 fluorescence intensity (a.u.) |
| GGGGAGGGAGCCGGGCGGGATTCAGCCATGAGGAGGAGGGCGGAGTCACCTAGTGCAG | 9050 fluorescence intensity (a.u.) |
| TATATATATATATATATATATATATATATATATAAGCGTCCGGAGTCACCTAGTGCAG | 11300 fluorescence intensity (a.u.) |
| AAGGTCGTTGACTTTTTATTCGTCCTCGTCTAATTTCTCCCGGAGTCACCTAGTGCAG | 33600 fluorescence intensity (a.u.) |
| TGCAGATATTGGCATCGATTGCTCACTTCAGGTGATTTTTCGGAGTCACCTAGTGCAG | 8060 fluorescence intensity (a.u.) |
| CCCTTGACAGCACAGAGGCAACAGCAAAACACACTCTCATCGGAGTCACCTAGTGCAG | 8580 fluorescence intensity (a.u.) |
| CCACAGCGCCTCCACTGCCTGCAGGGACGCCACCGCTACCCGGAGTCACCTAGTGCAG | 8450 fluorescence intensity (a.u.) |
| CGTTTTCTTTTTTCTTCCTCGCTTTCTCTCTCTCTCTCTCCGGAGTCACCTAGTGCAG | 11600 fluorescence intensity (a.u.) |
| GATCTCCATCTCCATCTCTCTCTCTCTCTCGAGCAGAGCACGGAGTCACCTAGTGCAG | 8360 fluorescence intensity (a.u.) |
| AAGCGGTACCATGGGCGGGAGGGTATTTCTGTCCTTTTGTCGGAGTCACCTAGTGCAG | 17600 fluorescence intensity (a.u.) |
| CCCCTCGCCGCCCTCTCTCTCACAGTCTCACGCATCCCATCGGAGTCACCTAGTGCAG | 8440 fluorescence intensity (a.u.) |
| ATATGGCATTGTTTCTGTGTTATTCAGGCGCACCTTTAAACGGAGTCACCTAGTGCAG | 10100 fluorescence intensity (a.u.) |
| TTCGGGGTGTTCGTCAAAAATGTGGGGAGGAGGCATGGATCGGAGTCACCTAGTGCAG | 13100 fluorescence intensity (a.u.) |
| TCGTTCGTTGGTTTGTTTTTTTTTTCTTTTCTCGCGTACACGGAGTCACCTAGTGCAG | 11600 fluorescence intensity (a.u.) |
| TGTTTGACACCGTTGACTTTTTAGCACATGTTTGACCGTTCGGAGTCACCTAGTGCAG | 38000 fluorescence intensity (a.u.) |
| TTTGCGGGTGGAGTTTTTTAAGTTTTTGGATTTCCTGTTTCGGAGTCACCTAGTGCAG | 11700 fluorescence intensity (a.u.) |
| CTTTTTTCTCTGCGGGTTCTTCAATTATTCAGGGTTTCTTCGGAGTCACCTAGTGCAG | 16800 fluorescence intensity (a.u.) |
| CAACCCACACACCACCACACAGATCACAACAGCAAGTTGTCGGAGTCACCTAGTGCAG | 8160 fluorescence intensity (a.u.) |

| Sequence | binding signal |
| --- | --- |
| ACCAACCAACCACTGCTCTCGCCGCGCCGTCCTCTTCATCCGGAGTCACCTAGTGCAG | 18200 fluorescence intensity (a.u.) |
| ATCTCTTTTGCATTTGTTCGTCCCTTTCGTTTTCAACTTGCGGAGTCACCTAGTGCAG | 9290 fluorescence intensity (a.u.) |
| GACCTATTTTCGCGATTTTCCCCGGTTGACCACTACTTTTCGGAGTCACCTAGTGCAG | 13100 fluorescence intensity (a.u.) |
| GTTTGTCGTAGTAGTTTATTTTTGACACCGGCTTTCAAATCGGAGTCACCTAGTGCAG | 9880 fluorescence intensity (a.u.) |
| CCTTCGATTGACCTCCTCATCCTCTTCCCCTGCTTTCTTTCGGAGTCACCTAGTGCAG | 9720 fluorescence intensity (a.u.) |
| GTGGTCCAATCACCCTTTGACCCTTCGCCTCCGTGGCGCCCGGAGTCACCTAGTGCAG | 8500 fluorescence intensity (a.u.) |
| AAGTGGGTGAGTCCAATAGGTGTGCACGTGAGGGGAGGGGCGGAGTCACCTAGTGCAG | 10500 fluorescence intensity (a.u.) |
| CCAACTCCGAACGCCTCTTCTTCTCCTCACCGCCGCCGAACGGAGTCACCTAGTGCAG | 9650 fluorescence intensity (a.u.) |
| TTACCTTAGATTTGGTAGGGCTGGTTAGGGCTGGTTGGAGCGGAGTCACCTAGTGCAG | 8680 fluorescence intensity (a.u.) |
| GACACATGAACTTTCAATTTTTCTATCACATCGTTCTAATCGGAGTCACCTAGTGCAG | 8150 fluorescence intensity (a.u.) |
| GGAGGTGGGGATGGTGGGAGGTTTTGGTTTGGTAAAATAGCGGAGTCACCTAGTGCAG | 19800 fluorescence intensity (a.u.) |
| GGTTGCGTTGTTGCGGGCGTTGTTGCGGGCGGGCGGTCAGCGGAGTCACCTAGTGCAG | 16600 fluorescence intensity (a.u.) |
| AGTTACTGAGTTAGACGTCTCAAGCTGTGTCGTGGAATAACGGAGTCACCTAGTGCAG | 8700 fluorescence intensity (a.u.) |
| TTATCAAATATTCCATCCGTCTTTTTTGATATTTTAATTTCGGAGTCACCTAGTGCAG | 9840 fluorescence intensity (a.u.) |
| AAATGTTTGACACCGTTGATTTTTTAGCGCATGTTTGACCCGGAGTCACCTAGTGCAG | 8840 fluorescence intensity (a.u.) |
| GTCGTCTCATACCAATCGTGCGGCGGCGGCGGCGGGGATGCGGAGTCACCTAGTGCAG | 10400 fluorescence intensity (a.u.) |
| GATGGCTACCTAGCTGACACGCAACGCCGGCCTCCGGATCCGGAGTCACCTAGTGCAG | 10600 fluorescence intensity (a.u.) |
| TATCTTGCCTAGCATATTGTCCGTGCGTTATTGCGATTTTCGGAGTCACCTAGTGCAG | 10500 fluorescence intensity (a.u.) |
| TTCTTGCCGGAGGAGGGGCAGGGGAGGGAGCCGGGCGGGACGGAGTCACCTAGTGCAG | 23500 fluorescence intensity (a.u.) |
| ATTCAACACTTTTAAAATATTTTGATTGCGGTTTCTTTTACGGAGTCACCTAGTGCAG | 9530 fluorescence intensity (a.u.) |
| CCTTGTTTGCTCGGTTTTTGTAAGTTGAGGGACGGGTCATCGGAGTCACCTAGTGCAG | 18700 fluorescence intensity (a.u.) |

| Sequence | binding signal |
| --- | --- |
| ACTGTAGCCCATTTTTGATATGGCCAAGGCCCACATAGCACGGAGTCACCTAGTGCAG | 8260 fluorescence intensity (a.u.) |
| ATCTGTTATGTTTGCCCTGTCATTGGTTCTGCTAATCAATCGGAGTCACCTAGTGCAG | 9160 fluorescence intensity (a.u.) |
| CGGCGGAGGGAGGATCGGGGTGGGTGGCGCAGCGGCGACGCGGAGTCACCTAGTGCAG | 11200 fluorescence intensity (a.u.) |
| GGTGACGGCTGGTGTGGGTGTAGGGTGGCCGCGCGGTACGCGGAGTCACCTAGTGCAG | 9460 fluorescence intensity (a.u.) |
| TTTTTCTCGGTAATTTTGTGATTGGTCTACTCCTACAAAACGGAGTCACCTAGTGCAG | 8290 fluorescence intensity (a.u.) |
| GTCTCCGCCATCGTTGTCGCCGTCGCCTCGCGCCACCACGCGGAGTCACCTAGTGCAG | 8230 fluorescence intensity (a.u.) |
| CAATCACATCCGCGCGCATTTGGCCTGCGCCTTCAAATTTCGGAGTCACCTAGTGCAG | 12700 fluorescence intensity (a.u.) |
| TGGGTTTGTGGGTTATGTTTCGGTGCGTGCCGATAGTATACGGAGTCACCTAGTGCAG | 14300 fluorescence intensity (a.u.) |
| AAGCGCCTGGTAGCGGAGAGTGGGAAAGAGCTGGCTGGCGCGGAGTCACCTAGTGCAG | 60400 fluorescence intensity (a.u.) |
| TCGTCGGTGGTGTGGGGAGGAGAAGATGGCCGGAGAGGAACGGAGTCACCTAGTGCAG | 15000 fluorescence intensity (a.u.) |
| CGTTGACTTTTTATCAAATGTTTGACCGTTCGTCTTATTTCGGAGTCACCTAGTGCAG | 28900 fluorescence intensity (a.u.) |
| GGGGCGGAGATCTGGGAGGAGGAGGAGGAGGTGGTGGTGGCGGAGTCACCTAGTGCAG | 14500 fluorescence intensity (a.u.) |
| GTCTTCTCTGTTCTTCTTCAGATGGCGAAAGCTCTCACCACGGAGTCACCTAGTGCAG | 10400 fluorescence intensity (a.u.) |
| TCTCCTTGATTCCCGCTTCTCACACGCATTATTTGTTTCACGGAGTCACCTAGTGCAG | 18500 fluorescence intensity (a.u.) |
| TGTCCGCCACGCTCTCGCCATCTGCCTGTACCACTAATCTCGGAGTCACCTAGTGCAG | 22500 fluorescence intensity (a.u.) |
| GGTTTGTTTGGAGGCGCAATGTTTCTCACCCTGTCGTTCCCGGAGTCACCTAGTGCAG | 12700 fluorescence intensity (a.u.) |
| CTTCCTTCCTAACGTATCGCCCACATTCCTCCACGTCTCCCGGAGTCACCTAGTGCAG | 8980 fluorescence intensity (a.u.) |
| GGTCTGGTTCTTCTTGATGCGAGGCTAGCTGACGTTTTTTCGGAGTCACCTAGTGCAG | 17200 fluorescence intensity (a.u.) |
| CTTATTTGTAGCTTCCTTTTTTTTTCCTTTTTCTTTTATTCGGAGTCACCTAGTGCAG | 10400 fluorescence intensity (a.u.) |
| CTCTGAATGGCCTTGTCACCCTTTTTATTCATTCATGCTCCGGAGTCACCTAGTGCAG | 9200 fluorescence intensity (a.u.) |
